Measurements as given in PubChem BioAssay (EPA / NIEHS).
“And” between values parts separate entries of the source, which are not always exact repeats. Equal values may be shown once. Results filed as inconclusive are left out. The source holds several records for some structures; these can differ, active in one and inactive in another. The source made the active and inactive calls. The calls were made as follows: active = hit-call score of the fitted dose curve at least 0.9, where 1 is the maximum; inconclusive = response in the unintended direction; inactive = score below 0.9.

molecular target: Luciferin 4-monooxygenase (Photinus pyralis) (UniProt P08659); experiment: CCTE_Simmons_QuantiLum_inhib_2: CCTE's Firefly Luciferase Inhibition Assay, Simmons Lab (AID 2283767);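 as to AC50: potency for inhibitors that lower luciferase luminescence relative to DMSO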
Sequence (P08659 whole entry, looked up): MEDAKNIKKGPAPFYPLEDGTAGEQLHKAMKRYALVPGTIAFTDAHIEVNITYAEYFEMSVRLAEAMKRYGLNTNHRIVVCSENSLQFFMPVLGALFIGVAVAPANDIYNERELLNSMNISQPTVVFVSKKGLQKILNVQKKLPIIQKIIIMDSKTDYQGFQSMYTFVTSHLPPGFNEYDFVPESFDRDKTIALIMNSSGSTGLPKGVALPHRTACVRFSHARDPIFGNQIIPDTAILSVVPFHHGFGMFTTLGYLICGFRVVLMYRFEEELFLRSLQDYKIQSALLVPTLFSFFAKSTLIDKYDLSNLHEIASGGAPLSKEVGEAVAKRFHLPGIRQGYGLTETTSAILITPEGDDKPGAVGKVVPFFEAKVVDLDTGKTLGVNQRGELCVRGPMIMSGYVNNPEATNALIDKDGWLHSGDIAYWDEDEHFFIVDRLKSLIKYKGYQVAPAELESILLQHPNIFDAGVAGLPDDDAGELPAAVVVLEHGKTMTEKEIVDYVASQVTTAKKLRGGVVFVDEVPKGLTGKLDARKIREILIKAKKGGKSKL
Procedure, shortened: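 Cell-free recombinant firefly luciferase (5 ng/well) in 200mM potassium phosphate with 1 mg/ml BSA, 30 min at 37C with 8 concentrations from 5 nM to 87.5 uM [final], 0.5% DMSO. Luminescence read after D-luciferin (150uM)/dATP (147uM) reagent injection, pH 7.8; triplicates.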

`CCOC(=O)Nc1cccc(OC(=O)Nc2ccccc2)c1` was tested. Which AC50 did it give?
The AC50 was 29.1 µM (active).

How did the outcome turn out when `CCOP(=S)(OCC)SCSP(=S)(OCC)OCC` was run?
The outcome was “inactive”.

With `CC1(C)CCC(Cc2ccc(Cl)cc2)C1(O)Cn1cncn1` (stereo not drawn) as the compound, how does the outcome read?
Its outcome is “inactive”.

Which outcome does the source give for `CCOP(=S)(OCC)Oc1nc(Cl)c(Cl)cc1Cl` here?
The outcome was “inactive”.

What does the source list for `CC(C)(C)c1cc(O)ccc1O`?
AC50: 79.7 µM (active) and 80.7 µM (active); outcome: inactive

Which outcome does the source give for `CC(C)(c1ccccc1)c1ccc(O)c(C(C)(C)c2ccccc2)c1` here?
The outcome was “inactive”.

With `O=C(O)C(F)(F)C(F)(F)C(F)(F)C(F)(F)C(F)(F)C(F)(F)F` as the compound, how does the outcome read?
The outcome was “inactive”.

For `CC1(C)Cc2cccc(O)c2O1`, which outcome is on record?
The outcome was “inactive”.

How did the outcome turn out when `NNC(=S)NN` was run?
The outcome was “inactive”.

With `CCC1(c2ccc(N)cc2)CCC(=O)NC1=O` (stereo not drawn) as the compound, how does the outcome read?
Its outcome is “inactive”.

For `C[C@H]1CCCC(=O)CCC/C=C/c2cc(O)cc(O)c2C(=O)O1`, which outcome is on record?
The outcome was “inactive”.

Which outcome does the source give for `CCCCCCCCc1ccc(O)cc1` here?
Its outcome is “inactive”.

`Oc1cccc2cccnc12` was tested. Which outcome did it give?
Its outcome is “inactive”.

Which outcome does the source give for `Cc1ccccc1N` here?
Its outcome is “inactive”.

With `CC(C)(c1ccc(OCC2CO2)cc1)c1ccc(OCC2CO2)cc1` (stereo not drawn) as the compound, how does the outcome read?
The outcome was “inactive”.

With `Cc1ccc(N)cc1Cl` as the compound, how does the outcome read?
The outcome was “inactive”.

Which outcome does the source give for `COP(=O)(OC)O/C(=C\Cl)c1cc(Cl)c(Cl)cc1Cl` here?
The outcome was “inactive”.

Which AC50 does the source give for `COP(=S)(OC)Oc1ccc(Sc2ccc(OP(=S)(OC)OC)cc2)cc1` here?
The AC50 was 53.8 µM (active).

Which AC50 does the source give for `CCCCCCCCSC(=O)Oc1cc(Cl)nnc1-c1ccccc1` here?
Its AC50 is 81.7 µM (active).

With `O=C(Nc1ccc2[nH]ccc2c1)c1cc2cc(F)ccc2n1Cc1cccc(F)c1` as the compound, how does the AC50 read?
The AC50 was 33.3 µM (active).

With `CC12CC1(C)C(=O)N(c1cc(Cl)cc(Cl)c1)C2=O` (stereo not drawn) as the compound, how does the outcome read?
The outcome was “inactive”.

For `CC(C)(C)CC(C)(C)c1ccc(O)cc1`, which outcome is on record?
The outcome was “inactive”.

For `Cc1ccc2ccccc2c1C`, which outcome is on record?
The outcome was “inactive”.

For `Clc1ccc(COC(Cn2ccnc2)c2ccc(Cl)cc2Cl)cc1` (stereo not drawn), which outcome is on record?
Its outcome is “inactive”.

`CC(C)c1cccc(C(C)C)c1O` was tested. Which outcome did it give?
Its outcome is “inactive”.

How did the outcome turn out when `OCc1ccco1` was run?
The outcome was “inactive”.

Which outcome does the source give for `CCC(C)(C)c1ccc(O)c(C(C)(C)CC)c1` here?
The outcome was “inactive”.

system: zebrafish Androgen Receptor (AR), gene 100005148; experiment: ATG_zfAR_XSP1: Attagene TRANS-FACTORIAL Multi-Species (XSP1) HepG2 Assay for zebrafish Androgen Receptor (AR) (AID 2283771)
Procedure: (§1) ATG_XSP1_multi-species_TRANS is a cell-based, multiplexed assay created by modifying the existing Attagene TRANS-FACTORIAL system to include a panel of nuclear receptors from some or all the following species: human (Homo sapiens), mouse (Mus musculus), frog (Xenopus laevis), zebrafish (Danio rerio), chicken (Gallus gallus), and turtle (Chrysemys picta). The ECOTOX-FACTORIAL format uses HepG2, a human liver cell line, with measurements taken at 24 hours after chemical dosing in a 24-well plate. Xsp1 included 3 nM 6-alpha-fluorotestosterone to partially stimulate the androgen receptor.ATG_zfAR_XSP1 is one of 29 assay components measured or calculated from the ATG_XSP1_multi-species_TRANS assay. It is designed to make measurements of mRNA induction, a form of inducible reporter, as detected with fluorescence intensity signals by Reverse transcription polymerase chain reaction (RT-PCR) and Capillary electrophoresis technology.The assay endpoint ATG_zfAR_XSP1 was analyzed in the positive analysis fitting direction relative to DMSO as the negative control and baseline of activity. Using a type of inducible reporter, measures of mRNA for gain-of-signal activity can be used to understand the reporter gene at the transcription factor-level as they relate to the gene AR. Furthermore, this assay endpoint can be referred to as a primary readout, because this assay has produced multiple assay endpoints where this one serves a reporter gene function. To generalize the intended target to other relatable targets, this assay endpoint is annotated to the nuclear receptor intended target family, where the subfamily is steroidal.
Human liver HepG2 cells are transiently transfected with multiple reporter transcription units (MRTUs) in 6-well plates using FuGene 6 reagent (Roche; 3 ml FuGene/1 mg DNA). The MRTU constructs are regulated by a cis-regulating element (promoter). […] A major difference between the CIS and TRANS system is that in CIS activities of endogenous TFs are measured, whereas the TRANS assay evaluates changes in activities of exogenous, chimeric NR-Gal4 proteins. […] At the end of 24 hour incubation, total RNA was isolated using TriZol reagent (Invitrogen). The isolated RNA is then reverse-transcribed using oligo(dT) primer and Mo-MLV reverse transcriptase (Invitrogen) with DNAse I (Ambion) treatment for 30 min. […] The fragments were purified using Qiaquick PCR columns (Qiagen), analyzed on an ABI 3130xL genetic analyzer (Applied Biosystems) with peak positions identified by using a set of X-rhodamine (ROX)-labeled MapMarker1000 molecular weight standards (BioVentures). […]

How did the AC50 turn out when `CC1(C)CCC(Cc2ccc(Cl)cc2)C1(O)Cn1cncn1` (stereo not drawn) was run?
Its AC50 is 165 µM (active).

Which AC50 does the source give for `C[C@]12CCC(=O)C[C@@H]1CC[C@@H]1[C@@H]2CC[C@]2(C)[C@@H](O)CC[C@@H]12` here?
The AC50 was 0.0358 µM (active).

Which outcome does the source give for `CC12CC1(C)C(=O)N(c1cc(Cl)cc(Cl)c1)C2=O` (stereo not drawn) here?
Its outcome is “inactive”.

With `CC(C)(C)CC(C)(C)c1ccc(O)cc1` as the compound, how does the outcome read?
Its outcome is “inactive”.

molecular target: zebrafish Estrogen Receptor (ESR1), esr1 (gene 259252) (UniProt P57717); experiment: ATG_zfER1_XSP1: Attagene TRANS-FACTORIAL Multi-Species (XSP1) HepG2 Assay for zebrafish Estrogen Receptor (ESR1) (AID 2283772)
Sequence (P57717 whole entry, looked up, the tested form may be a part): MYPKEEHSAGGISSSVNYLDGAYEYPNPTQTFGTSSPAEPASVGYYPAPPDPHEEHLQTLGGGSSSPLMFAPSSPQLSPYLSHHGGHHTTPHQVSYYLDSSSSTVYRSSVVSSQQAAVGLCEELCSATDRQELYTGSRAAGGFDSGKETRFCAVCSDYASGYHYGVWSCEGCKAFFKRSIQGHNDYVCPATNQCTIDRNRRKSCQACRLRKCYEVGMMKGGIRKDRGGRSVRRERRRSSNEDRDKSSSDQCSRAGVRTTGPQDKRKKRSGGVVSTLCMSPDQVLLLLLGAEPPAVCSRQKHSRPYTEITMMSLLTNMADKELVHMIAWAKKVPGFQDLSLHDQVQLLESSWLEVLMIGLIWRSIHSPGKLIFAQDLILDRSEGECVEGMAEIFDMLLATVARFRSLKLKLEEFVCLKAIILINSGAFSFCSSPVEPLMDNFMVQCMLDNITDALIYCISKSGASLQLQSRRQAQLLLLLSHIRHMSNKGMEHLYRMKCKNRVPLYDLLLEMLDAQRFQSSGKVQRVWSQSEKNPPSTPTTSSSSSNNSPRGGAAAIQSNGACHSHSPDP
Procedure, shortened: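 Reporter mRNA induction, gauged via RT-PCR/capillary electrophoresis fluorescence relative to DMSO controls, in HepG2 cells transiently carrying GAL4-UAS reporter units; 24 h dosing.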

Which outcome does the source give for `CC1(C)CCC(Cc2ccc(Cl)cc2)C1(O)Cn1cncn1` (stereo not drawn) here?
Its outcome is “inactive”.

With `CC(C)(C)c1cc(O)ccc1O` as the compound, how does the outcome read?
Its outcome is “inactive”.

Which outcome does the source give for `CC12CC1(C)C(=O)N(c1cc(Cl)cc(Cl)c1)C2=O` (stereo not drawn) here?
Its outcome is “inactive”.

system: zebrafish Estrogen Receptor (ESR2B), gene 317733; experiment: ATG_zfER2b_XSP1: Attagene TRANS-FACTORIAL Multi-Species (XSP1) HepG2 Assay for zebrafish Estrogen Receptor (ESR2B) (AID 2283773)
Procedure, shortened: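 HepG2 cells transiently transfected with GAL4-UAS reporter units for chimeric zebrafish ER2b-Gal4, with 3 nM 6-alpha-fluorotestosterone present; reporter mRNA measured 24 h after dosing by RT-PCR and capillary electrophoresis, gain versus DMSO.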

`CC1(C)CCC(Cc2ccc(Cl)cc2)C1(O)Cn1cncn1` (stereo not drawn) was tested. Which AC50 did it give?
The AC50 was 27.7 µM (active).

`CC(C)(C)c1cc(O)ccc1O` was tested. Which AC50 did it give?
Its AC50 is 20 µM (active).

Which AC50 does the source give for `O=C1C2(Cl)C3(Cl)C4(Cl)C(Cl)(Cl)C5(Cl)C3(Cl)C1(Cl)C5(Cl)C24Cl` (stereo not drawn) here?
Its AC50 is 1.93 µM (active).

Which AC50 does the source give for `COP(=O)(OC)O/C(=C\Cl)c1cc(Cl)c(Cl)cc1Cl` here?
Its AC50 is 73.9 µM (active).

For `C[C@]12CCC(=O)C[C@@H]1CC[C@@H]1[C@@H]2CC[C@]2(C)[C@@H](O)CC[C@@H]12`, which AC50 is on record?
The AC50 was 1 µM (active).

With `CC12CC1(C)C(=O)N(c1cc(Cl)cc(Cl)c1)C2=O` (stereo not drawn) as the compound, how does the AC50 read?
The AC50 was 60.6 µM (active).

With `CC(C)(C)CC(C)(C)c1ccc(O)cc1` as the compound, how does the AC50 read?
The AC50 was 1.7 µM (active).

system: frog Estrogen Receptor (ESR2), gene 100174814; experiment: ATG_frER2_XSP1: Attagene TRANS-FACTORIAL Multi-Species (XSP1) HepG2 Assay for frog Estrogen Receptor (ESR2) (AID 2283774)
Procedure: as §1, with “receptor.ATG_frER2_XSP1” for “receptor.ATG_zfAR_XSP1”, “ATG_frER2_XSP1” for “ATG_zfAR_XSP1”, “ER.” for “AR.”
Human liver HepG2 cells are transiently transfected with multiple reporter transcription units (MRTUs) in 6-well plates using FuGene 6 reagent (Roche; 3 ml FuGene/1 mg DNA). The MRTU constructs are regulated by a cis-regulating element (promoter). […] A major difference between the CIS and TRANS system is that in CIS activities of endogenous TFs are measured, whereas the TRANS assay evaluates changes in activities of exogenous, chimeric NR-Gal4 proteins. […] At the end of 24 hour incubation, total RNA was isolated using TriZol reagent (Invitrogen). The isolated RNA is then reverse-transcribed using oligo(dT) primer and Mo-MLV reverse transcriptase (Invitrogen) with DNAse I (Ambion) treatment for 30 min. The one-tenth of the produced cDNA was amplified by PCR using Taq DNA polymerase (Invitrogen) and two reporter sequence-specific primers. The PCR products were fluorescently labeled by primer extension with 6-arboxyfluorescein (6-FAM) 5'-labeled reporter sequence-specific primer (2 min at 95 C, 20 s at 68 C and 10 min at 72 C) and these products were digested with 5U of HpaI (New England Biolabs) for 2h at 37 C. The fragments were purified using Qiaquick PCR columns (Qiagen), analyzed on an ABI 3130xL genetic analyzer (Applied Biosystems) with peak positions identified by using a set of X-rhodamine (ROX)-labeled MapMarker1000 molecular weight standards (BioVentures). The raw capillary electrophoresis data was processed using Attagraph software (Attagene).

`CC1(C)CCC(Cc2ccc(Cl)cc2)C1(O)Cn1cncn1` (stereo not drawn) was tested. Which AC50 did it give?
The AC50 was 26.3 µM (active).

Which AC50 does the source give for `CC(C)(C)c1cc(O)ccc1O` here?
Its AC50 is 22.4 µM (active).

`O=C1C2(Cl)C3(Cl)C4(Cl)C(Cl)(Cl)C5(Cl)C3(Cl)C1(Cl)C5(Cl)C24Cl` (stereo not drawn) was tested. Which AC50 did it give?
Its AC50 is 2.24 µM (active).

`C[C@]12CCC(=O)C[C@@H]1CC[C@@H]1[C@@H]2CC[C@]2(C)[C@@H](O)CC[C@@H]12` was tested. Which AC50 did it give?
The AC50 was 1.31 µM (active).

`CC12CC1(C)C(=O)N(c1cc(Cl)cc(Cl)c1)C2=O` (stereo not drawn) was tested. Which AC50 did it give?
Its AC50 is 24.7 µM (active).

Which AC50 does the source give for `CC(C)(C)CC(C)(C)c1ccc(O)cc1` here?
Its AC50 is 2.75 µM (active).
